Records with an inconclusive call do not appear.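 How the source made its calls, unless noted: active means compounds whose dose series gives a full or clear partial fitted curve of increased nuclear translocation; inconclusive means weak partial curve or effect only at the top dose; inactive means no dose-dependent translocation response.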
System: not listed separately
Assay: Stat Signaling Pathway (AID 446; active means well fitted curve in either direction with a large enough effect, not every such curve was filed as active;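 further: ME-180 cervical cancer cells given 40 pM IL-6 alongside compound; SIE-controlled beta-lactamase reporter measured as 460/530 nm FRET emission ratio; on the % scale 0 is the no-effect control and ±100 the full control effect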)
Details: ME-180 SIE beta-lactamase reporter, IL-6 stimulated, 5 h; series mostly up to 7.69 µM; activity, negative = inhibition: at the top concentration
In short: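 ME-180 cells carrying a SIE-driven beta-lactamase reporter are stimulated with 40 pM IL-6 for 5 h at 37C in the presence of compound. The 460/530 nm FRET substrate ratio is read after 2.5 h at RT. Data are normalised to 300 pM IL-6 and to 125 nM JAK inhibitor controls.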

activity, negative = inhibition, inactive:
COc1cccc(-c2cncnc2NCc2ccccc2OC)c1 -10.1%
COc1cccc(Cn2c(=O)c(CCc3ccccc3)nc3cnc(N4CCN(C)CC4)nc32)c1 -10.5%
O=c1cnc2cnc(OCc3ccccc3)nc2n1CCc1ccccc1 1.63%
O=c1cnc2cnc(Oc3ccccc3)nc2n1Cc1cccs1 -16.7%
COc1ccc(CNc2nc(-c3cccnc3)nc3ccccc23)c(OC)c1 -20.2%
O=C(c1ccco1)N1CCC2(CC1)CN(c1cccc(-c3ccccc3)c1)C2 -22.8%
CN1CCN(c2ncc3nc(CCc4ccccc4)c(=O)n(Cc4cccs4)c3n2)CC1 -2.88%
COc1ccc(Oc2ncc3nc(CCc4ccccc4)c(=O)n(CCC#N)c3n2)cc1 -4.43%

Molecular target: Glucocorticoid receptor (Homo sapiens) (UniProt P04150)
Assay: GR-GFP Redistribution (AID 450); further: potency means the concentration at half of the fitted maximal effect
Details: U2OS GR-GFP nuclear translocation, laser cytometry, 2 h

Glucocorticoid receptor (Homo sapiens), sequence (P04150 whole entry, looked up): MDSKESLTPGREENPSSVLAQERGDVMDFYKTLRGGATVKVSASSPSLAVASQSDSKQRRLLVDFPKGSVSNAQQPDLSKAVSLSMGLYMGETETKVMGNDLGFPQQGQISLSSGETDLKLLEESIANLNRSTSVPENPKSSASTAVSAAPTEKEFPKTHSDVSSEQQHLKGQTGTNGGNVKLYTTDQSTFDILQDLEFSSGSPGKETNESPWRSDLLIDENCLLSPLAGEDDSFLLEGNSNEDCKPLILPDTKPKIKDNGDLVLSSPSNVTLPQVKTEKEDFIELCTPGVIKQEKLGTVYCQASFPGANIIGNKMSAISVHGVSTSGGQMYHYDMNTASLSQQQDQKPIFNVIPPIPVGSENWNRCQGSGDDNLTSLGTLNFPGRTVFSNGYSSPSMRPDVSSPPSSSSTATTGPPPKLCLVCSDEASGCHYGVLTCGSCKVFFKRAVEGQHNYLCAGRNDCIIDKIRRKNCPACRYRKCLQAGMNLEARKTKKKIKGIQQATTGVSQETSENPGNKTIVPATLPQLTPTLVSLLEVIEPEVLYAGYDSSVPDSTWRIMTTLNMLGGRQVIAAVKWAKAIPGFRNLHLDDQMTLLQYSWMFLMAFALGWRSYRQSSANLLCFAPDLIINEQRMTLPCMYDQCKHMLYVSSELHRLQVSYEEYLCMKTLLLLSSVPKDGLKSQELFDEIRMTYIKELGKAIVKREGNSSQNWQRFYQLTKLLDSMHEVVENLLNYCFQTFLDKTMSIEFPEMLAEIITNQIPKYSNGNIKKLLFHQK

Potency, inactive:
COc1ccc2[nH]cc(CCNc3ncnc4ccc(-c5ccccc5OC)cc34)c2c1 > 46 µM
COc1cccc(-c2cncnc2NCc2ccccc2OC)c1 > 46 µM
COc1cccc(Cn2c(=O)c(CCc3ccccc3)nc3cnc(N4CCN(C)CC4)nc32)c1 > 9.22 µM
O=c1cnc2cnc(OCc3ccccc3)nc2n1CCc1ccccc1 > 9.22 µM
CN1CCN(c2ncc3nc(-c4cccs4)c(=O)n(CCc4ccccc4)c3n2)CC1 > 9.22 µM
O=c1cnc2cnc(Oc3ccccc3)nc2n1Cc1cccs1 > 9.22 µM
COc1ccc(CNc2nc(-c3cccnc3)nc3ccccc23)c(OC)c1 > 46 µM
CN(C)c1ncc2nc(CCc3ccccc3)c(=O)n(Cc3cccs3)c2n1 > 9.22 µM
CN1CCN(c2ncc3nc(CCc4ccccc4)c(=O)n(Cc4cccs4)c3n2)CC1 > 9.22 µM
COc1ccc(Oc2ncc3nc(CCc4ccccc4)c(=O)n(CCC#N)c3n2)cc1 > 9.22 µM
CN1CCN(c2ncc3nc(-c4cn(C)c5ccccc45)c(=O)n(CCC#N)c3n2)CC1 > 9.22 µM

Molecular target: Glucocorticoid receptor (Homo sapiens) (UniProt P04150)
Assay: GR-EFC Redistribution (AID 451; calls by dose curve; further: potency means the concentration at half of the fitted maximal effect)
Details: CHO-K1 GR-EFC translocation, beta-gal luminescence, 2 h
In short: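 Translocation of GR-ED fusion to nuclear EA restores b-gal, read by luminescence after 1 h room-temperature detection. Engineered CHO-K1 biosensor cells, 1,000/well, exposed 2 h at 37 C to titrations up to 46 uM final.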

Potency, inactive:
COc1cccc(Cn2c(=O)c(CCc3ccccc3)nc3cnc(N4CCN(C)CC4)nc32)c1 > 46 µM
O=c1cnc2cnc(OCc3ccccc3)nc2n1CCc1ccccc1 > 46 µM
O=c1cnc2cnc(Oc3ccccc3)nc2n1Cc1cccs1 > 46 µM
O=C(c1ccco1)N1CCC2(CC1)CN(c1cccc(-c3ccccc3)c1)C2 > 46 µM
CN(C)c1ncc2nc(CCc3ccccc3)c(=O)n(Cc3cccs3)c2n1 > 46 µM
CN1CCN(c2ncc3nc(CCc4ccccc4)c(=O)n(Cc4cccs4)c3n2)CC1 > 46 µM
COc1ccc(Oc2ncc3nc(CCc4ccccc4)c(=O)n(CCC#N)c3n2)cc1 > 46 µM
